MmCpn inh: blocks the Methanococcus maripaludis chaperonin Mm-Cpn; purified Mm-Cpn ATPase, ADP Transcreener TR-FRET; Potency, µM (series often up to 76.9 µM), for inactives: at the top dose activity, negative = inhibition, usual class: inhibitors; actives 0.031% (n = 330,000); further: on the % scale 0 is the no-effect control and ±100 the full control effect; nearly all actives have a fitted effect of over 80% in size
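Quantitative HTS used 25 nM Mm-CPN and 10 uM ATP in magnesium/KCl Tris buffer, pH 7.4, with 1 mM DTT. Hydrolysis ran 30 min at 37°C; ADP was read by HTRF.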
aSyn yeast inh: inhibitors of alpha-synuclein toxicity in yeast | Yeast expressing alpha-synuclein, growth rescue, BacTiter-Glo, 24 h | Potency, µM (titrated, usually from 46.1 µM), for the others: top-dose growth rescue (activation), usual class: activators | actives 0.14% (n = 370,000) | AID 652106; further: % of control where 0% means no effect; nearly all actives have a fitted effect of over 65% in size
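Rescue of yeast growth: cells expressing toxic alpha-synuclein, induced in galactose at OD600 0.02, incubated with compound 24 h at 30 C. ATP luminescence quantified growth; inhibitors of toxicity appear as activators.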
Abeta yeast res: restores growth of yeast expressing A-beta42 peptide. yeast expressing A-beta42, growth rescue, OD600, 48 h; response scale: 0% DMSO, 100% iron-clioquinol control. actives 0.063% (n = 410,000). Potency, µM (doses to about 46.1 µM), most hits filed as activators; further: nearly all actives have a fitted effect of over 55% in size
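Growth rescue measured by 600 nm absorbance after 48 h yeast culture at 30 C with compound. Values normalized between DMSO and an equimolar ferric chloride plus clioquinol control.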
FUS yeast rescue: FUS proteinopathy suppression in yeast; actives 0.24% (n = 390,000); AID 1347120; Potency, µM (series often up to 76.6 µM), hits mostly activators; S. cerevisiae FUS-expressing, growth rescue, OD600, 24 h;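 further: plate controls were DMSO vehicle for no effect and reference control for full effect; nearly all actives have a fitted effect of over 55% in size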
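Steps: raffinose overnight preculture; dilution to OD 0.005 in 2% galactose minimal medium; compound addition (concentration series); 24hr at 30C, 99% humidity; absorbance read at 600 nm.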
ClpP mod: qHTS Assay for Activators of ClpP. Potency, µM (highest dose often 57.5 µM), without a hit: at the top dose activity change, negative = active. purified B. subtilis ClpP, FRET peptide cleavage, 20 min. actives 1.9% (n = 340,000). ATP-dependent Clp protease proteolytic subunit (Bacillus subtilis (strain 168)), P80244; active means well fitted falling curve with a large enough effect; inconclusive means small, poorly fitted or top-dose-only effect; inactive means no such curve, though single readings can be large or run the other way; further: the source files actives as falling curves though it sought activators and does not explain the sign; nearly all actives have a fitted effect of over 65% in size
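Purified B. subtilis ClpP, 10 microg/mL final in Tris/HCl pH8 with KCl, BSA, glycerol and Tween-20, cleaved an Abz/nitrotyrosine-quenched decapeptide. Fluorescence (ex 320, em 430) was read at 0 and 20 min at room temperature. Delta was normalized to 5.8 microM ADEP and DMSO/no-enzyme controls.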
TDP43 rescue: rescues yeast growth from TDP-43 toxicity; Potency, µM (highest dose often 46.1 µM), for inactives: at the highest dose growth rescue (activation), most hits filed as activators; actives 1.8% (n = 410,000); TDP-43 expressing yeast growth rescue, BacTiter-Glo, 24 h; further: % of control where 0% means no effect; nearly all actives have a fitted effect of over 50% in size
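Luminescence from BacTiter-Glo reports growth of TDP-43-expressing yeast after 24 hr at 30 deg C with compound. Cells were raffinose-pregrown to mid-log, then seeded in galactose medium at OD600=0.02.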
* marks the source's active call; other numbers are inactive results; i = inactive; ? = inconclusive; · = no result given; [ ] = another dose, or the depositor's remark. In the library only some 3.6% were active in any assay of this set; here they are far more common. Unless noted, the call rests on the fitted dose curve; in most records, active means well fitted curve in the direction sought with a large enough effect; inconclusive means small, poorly fitted or top-dose-only effect, or another doubt; inactive means no such curve, though single readings can be large; an effect the other way counts as inactive or inconclusive. Potency means the concentration at half of the fitted maximal effect.

SMILES	MmCpn inh	aSyn yeast inh	Abeta yeast res	FUS yeast rescue	ClpP mod	TDP43 rescue
Cc1ccc(Cn2ncc(Cl)c(Cl)c2=O)cc1	-3.8%	1.3%	i	·	39.6%	?
OC(c1cccc(Cl)c1)c1nc(-c2cccc3cccnc23)cs1 (stereo not given)	·	17.8µM*	?	i	-24.6%	?
COc1ccccc1Cn1cc(C(=O)c2ccc(C)cc2)c(=O)c2cc3c(cc21)OCCO3	·	·	i	i	-1.8%	17.9%
Cc1nc(-c2cccnc2)sc1C(=O)Nc1ccc(C(F)(F)F)cc1	0.2%	-3.6%	i	i	0.1%	11.2µM*
CCOC(=O)C1CCN(S(=O)(=O)c2cc(-c3onc(C)c3C)ccc2C)CC1	·	·	i	?	0.0%	?
C[C@H](CO)N1C[C@H](C)[C@@H](CN(C)S(=O)(=O)c2cccs2)Oc2c(NC(=O)NC3CCCCC3)cccc2C1=O	0.8%	-1.9%	i	14.1µM*	0.4%	5.2%
FC(F)(F)c1cccc(CNc2ncccc2-c2nc3cc(Cl)ccc3o2)c1	1.2%	3.3%	i	i	31.6µM*	-12.2%
COc1cccc(C(=O)N(Cc2cc3cc(C)ccc3[nH]c2=O)CC2CCCO2)c1 (stereo not given)	-0.1%	-11.9%	i	i	31.6µM*	-9.6%
Cc1ccc(NC(=O)C2CCCN(S(=O)(=O)c3cccc4nsnc34)C2)cc1C (stereo not given)	·	·	i	i	0.9%	20.4%
Cc1cccc(N2CCN(C(=O)c3cc4c(=O)n(C)c5ccccc5c4s3)CC2)c1C	·	·	i	i	-1.5%	0.6%
COCCCn1c2nc3ccccc3nc2c2c(=O)n(CC3CCCO3)cnc21 (stereo not given)	1.9%	2.4%	i	i	12.6µM*	3.3%
NC(=S)NN=C(Cc1ccccc1)Cc1ccccc1	-1.1%	3.3%	?	i	0.4%	15.8µM*
COCCNc1nc(NCc2cccc(Cl)c2)c2cnn(C)c2n1	·	·	i	i	-24.4%	11.7%
CCOC(=O)Cn1cc(C(=O)c2cccs2)c2ccccc21	-7.3%	-0.5%	i	i	-0.3%	17.8µM*
C=CCn1c(=N)n(CC(=O)OCC)c2ccccc21	?	-0.5%	i	·	25.1µM*	3.4%
CCOc1ccc(NC(=O)[C@H]2O[C@@H]3OC(C)(C)O[C@@H]3[C@H]3OC(C)(C)O[C@H]32)cc1	·	·	i	i	-1.1%	3.8%
COc1ccc(C2C(C(=O)c3ccc(C)o3)=C(O)C(=O)N2c2cc(C)on2)cc1OC (stereo not given)	-5.4%	0.6%	i	i	-1.2%	10.8%
Cc1cccc(C(=O)N2CCc3cc(CNS(=O)(=O)c4ccc(Cl)s4)ccc32)c1	·	·	i	i	-1.3%	14.3%
CCCCN=Cc1sc2ccc(OCC)cc2c1O	-5.7%	4.7%	i	i	1.3%	15.8µM*
Cc1nnc(-c2cccc(Br)c2)c2cn(-c3ccccc3Cl)nc12	-1.9%	9.5%	i	i	0.6%	10µM*
O=c1[nH]c(-c2ccco2)nc2sc3c(c12)CCCC3	-3.7%	-6.8%	i	·	1.3%	17.8µM*
CCC(=O)Nc1nc(-c2cc([N+](=O)[O-])cs2)cs1	35.5µM*	-1.2%	i	i	-1.2%	21.5%
Cc1cc(C)n2nc(-c3ccc(Cl)cc3)nc2n1	·	·	i	i	-4.6%	-3.3%
Cc1cc(C)c(NC(=O)COc2ccc3c(C)cc(=O)oc3c2)c(C)c1	·	·	i	i	4.2%	8.9%
O=S(=O)(NCCc1csc2nc(-c3ccc(F)cc3)nn12)c1ccc(Br)cc1	·	·	i	i	2.9%	16.7%
SMILES	MmCpn inh	aSyn yeast inh	Abeta yeast res	FUS yeast rescue	ClpP mod	TDP43 rescue
CCN(CC)C(=O)Oc1ccc(Br)cc1C(=O)Nc1ccc(F)cc1F	-0.6%	11.6%	i	i	31.6µM*	17.5%
COc1ccc(-c2nnc(SC(C)C(=O)O)o2)cc1 (stereo not given)	·	3.0%	i	i	-2.3%	2.3%
COc1ccc(Cl)cc1NC(=O)CCc1ccccc1	-0.5%	0.7%	i	i	-0.7%	8.91µM*
Cc1ccc(NC(=O)c2cc3c(s2)CCCC3)cc1S(=O)(=O)Nc1ccccc1Cl	?	2.2%	i	·	25.1µM*	0.0%
CC(=O)Nc1ccc2nc(-c3ccccn3)[nH]c2c1	-12.4%	-6.5%	i	i	11.2µM*	5.7%
COc1ccc(NCc2cc3cc4c(cc3n(CC(=O)Nc3ccc(F)cc3F)c2=O)OCO4)cc1	·	·	i	?	4.6%	-5.7%
O=C(Nc1ccc(Cl)cc1)OC1CCC12CCC(c1ccccc1)CC2 (stereo not given)	·	·	·	i	·	·
CCC(=O)Nc1nonc1-c1nc2ccccc2n1Cc1ccccc1	-0.4%	0.6%	i	i	?	9.8%
O=C(Nc1ccc(Br)cc1F)c1cnn2c1NC(=C1CC1)C=C2C(F)F	·	0.0%	·	·	2.7%	·
CCCOc1ccc(CNC(=O)c2cc3oc4ccccc4c3n2C)cc1	·	·	i	i	4.2%	7.4%
COc1cccc2c1Oc1ncccc1N(C(=O)CCC(=O)NC(C)C)C2	·	·	i	i	-0.9%	10.0%
Nc1ccc(N2CCN(c3ncc(C(F)(F)F)cc3Cl)CC2)c(C(F)(F)F)c1	·	-56.6%	i	i	-0.1%	20µM*
COCc1cc(C)nc(Nc2ccccc2OC)c1C#N	-1.3%	-3.0%	i	i	-24.3%	0.4%
CCCNC(=O)CN1C(=O)c2c(c3ccccc3n2C)C1c1ccc(OC)cc1 (stereo not given)	·	·	i	i	28.2µM*	8.1%
CC(C)(C)OC(=O)N1CCC(N2CCN(Cc3ccccc3)C(=O)C2=O)CC1	·	·	i	i	0.5%	-1.7%
COC(=O)c1[nH]c2ccc(C)cc2c1NC(=O)CN1CCN(c2ccc(F)cc2)CC1	-2.8%	6.4%	i	i	-3.8%	16.9%
CCC(=O)Nc1nonc1-c1nc2ccccc2n1N(C(=O)CC)C(=O)CC	-1.4%	-12.9%	i	i	28.2µM*	-9.4%
CCn1cc(C(=O)NCc2ccc3c(c2)OCO3)c(=O)c2cc(F)c(N3CCN(C(=O)c4ccco4)CC3)cc21	-1.5%	?	i	i	25.1µM*	26.0%
CC(/C=N/n1c(-c2ccco2)n[nH]c1=S)=C\c1ccccc1	-0.1%	9.5%	i	i	-4.4%	17.8µM*
COc1ccc(O)c(C(=O)c2cnc3nc4ccccc4n3c2)c1	0.9%	-11.5%	i	i	28.2µM*	-19.2%
Cc1cccc(CSCc2ccc(C(=O)NCCc3ccccc3)o2)c1	·	21.4%	i	i	-0.3%	35.5µM*
